From PubChem
Only a selection was taken, and hits are over-represented in it overall.
GIRK2 act – Activators of human GIRK2-containing channels | HEK293 GIRK2/NPY4 cells, thallium flux fluorescence | 34,000 tested, under 10 active | AID 1259324 | activation (% efficacy), % for hits at 37.5 µM | P48051;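 active means primary screen hit, no activity in plain HEK293 cells, and in GIRK2-only cells above 5% efficacy rising with concentration; inactive means the rest, including fluorescent compounds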;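 further: efficacy is normalized control-subtracted fluorescence 15 s after thallium addition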
Target sequence (P48051 whole entry, looked up): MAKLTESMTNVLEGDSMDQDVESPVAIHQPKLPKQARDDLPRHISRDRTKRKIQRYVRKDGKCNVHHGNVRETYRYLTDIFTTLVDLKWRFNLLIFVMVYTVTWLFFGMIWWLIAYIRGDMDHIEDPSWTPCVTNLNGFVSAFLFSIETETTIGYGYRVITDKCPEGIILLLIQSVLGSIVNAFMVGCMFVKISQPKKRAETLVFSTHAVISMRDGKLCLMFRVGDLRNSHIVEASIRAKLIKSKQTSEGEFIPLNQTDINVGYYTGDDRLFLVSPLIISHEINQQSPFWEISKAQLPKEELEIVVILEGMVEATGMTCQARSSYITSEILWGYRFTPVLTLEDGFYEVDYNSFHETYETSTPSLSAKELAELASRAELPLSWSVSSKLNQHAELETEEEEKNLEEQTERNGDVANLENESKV
AMPAR-TARP mod – GluA2-stargazin AMPA receptor complex modulation. O88602+P19491. HEK293 GluA2+stargazin, membrane potential dye (FDSS), glutamate EC50; hits were called plate by plate, in both directions. calls only at 30 µM. 3.5% of 40,000 active. AID 1259245;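 active means any of four per-well response measures lying three or more SD from its plate-wide compound average, in either direction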
* marks the source's active call; other numbers are inactive results; i = inactive; . = not tested or not shown; + = active, no number; ! = not confirmed by another sample.

SMILES	GIRK2 act	AMPAR-TARP mod
COc1ccc(CCNc2cc(C)nc3c(-c4ccccc4OC)cnn23)cc1OC	i	+
COc1cc(C(=O)Nc2nnc(-c3cc(C)n(C)n3)o2)cc(OC)c1OC	i	+
Cn1nc(NC(=O)c2ccccc2C(F)(F)F)c2c1NC(=O)CC2c1cccs1 (stereo not given)	i	i
COc1ccc(NC(=O)N2CCC(c3ccsc3)CC2)cc1	.	i
CC(C)c1ccc(-n2nnc(C(=O)NCc3ccccc3)c2N)cc1	i	i
CN1CCN(CC(O)COCCOc2ccc(Br)cc2)CC1 (stereo not given)	i	i
COC(=O)c1c(NC(=O)Cc2ccc(F)cc2)sc2c1CCN(C(C)C)C2	i	+
CC1C(=O)NCCN1C(=O)c1ccc(Cc2ccccc2)cc1 (stereo not given)	i	.
Cc1ccc(S(=O)(=O)N(C)CC(O)CNCC(=O)O)cc1 (stereo not given)	i	i
CCn1nccc1C(=O)Nc1ccc2c(c1)OCCO2	i	i
COc1ccc(-n2ccnc(SCC(=O)Nc3c(C)cc(C)cc3C)c2=O)cc1	.	i
O=C(Cc1cccs1)N1CCN(c2ccccn2)CC1	.	i
Cn1nccc1C(=O)Nc1cccc2c1C(=O)NC2=O	i	.
COc1ccc(-n2nnc3c(N4CCN(C(=O)c5ccc(C(F)(F)F)cc5)CC4)ncnc32)cc1	.	i
Cc1ccc(C(CNC(=O)CCc2ccccc2)N(C)C)cc1 (stereo not given)	i	i
O=C(/C=C/c1ccccc1)NCC1CCN(C(=O)c2cc3ccccc3o2)CC1	i	+
O=C(Cn1c(=O)c2sccc2n(Cc2cccc([N+](=O)[O-])c2)c1=O)NCc1ccccc1Cl	i	i
CCN(C(=O)Cn1cc(-c2ccccc2)c(N2CCOCC2)n1)c1cccc(C)c1	i	+
O=S(=O)(NCC(O)c1ccc(C(F)(F)F)cc1)c1ccc(Br)s1 (stereo not given)	.	+
COc1ccc(CCn2c(C)nc3c(c(=O)c4ccccc4n3C)c2=O)cc1OC	.	i
COc1cc(-c2c(NC(=O)c3ccco3)sc3ccccc3c2=O)cc(OC)c1OC	i	+
CN(C)CCNC(=O)C(=O)Nc1ccc2c(c1)OCCO2	i	i
O=S(=O)(CCc1ccccc1)NCC(O)(c1ccccc1)C(F)(F)F (stereo not given)	i	i
CCN(C1CCCCC1)S(=O)(=O)c1cc(C(C)C)c(C)cc1OC	.	+
O=C(NCc1cccs1)C(=O)N1CCN(c2ccccc2)CC1	i	i
SMILES	GIRK2 act	AMPAR-TARP mod
Cc1ccc(C)c(N2CCN(C(=O)c3ccc(Cn4c(=O)[nH]c5ccccc5c4=O)cc3)CC2)c1	i	+
O=C(CSc1nc(=O)n(CC2CCCO2)c2c1CCCC2)NCc1ccc(F)cc1 (stereo not given)	i	i
COc1ccc(OC)c2sc(NC(=O)c3ccnn3C)nc12	.	+
CC(=O)CC1(O)C(=O)N(CCOc2ccc(C(C)(C)C)cc2)c2ccccc21 (stereo not given)	i	+!
Cn1ccc(C(=O)Nc2sccc2C#N)n1	i	i
Cc1ccc(S(=O)(=O)CCCC(=O)N(Cc2ccccc2)Cc2ccccc2)cc1	i	+
O=C(Nc1cccc(C(F)(F)F)c1)c1ccc(S(=O)(=O)NCc2cccs2)o1	i	+
COCCn1c(-n2nc(C)cc2C)nc2c1c(=O)[nH]c(=O)n2C	i	i
COc1ccc(S(=O)(=O)N2CCCc3cc(NS(=O)(=O)Cc4ccccc4)ccc32)cc1	.	i
O=C(Nc1ccc2c(c1)CN(C(=O)C1CC1)CC2)c1ccsc1	i	i
Cc1nnsc1C(=O)N1CCC(CNC(=O)Nc2cccc(Cl)c2)CC1	i	+
O=C(c1ccc2c(c1)OCO2)N1CCC2(CC1)NC(=O)N(Cc1ccc(F)cc1)C2=O	i	i
COc1nn(C)cc1C(=O)N1CCCC(c2nn(C)c(=O)n2-c2ccccc2)C1 (stereo not given)	i	i
CCCS(=O)(=O)N1CCN(c2ccc3nnc(C4CC4)n3n2)CC1	i	i
CC(O)(CNC(=O)c1ccco1)c1ccc2c(c1)OCO2 (stereo not given)	i	i
COC(=O)Cn1c(=O)c2c(nc3oc(-c4ccccc4)cn32)n(C)c1=O	i	i
O=C(CCCS(=O)(=O)c1ccccc1)Nc1nc(-c2ccc(Cl)s2)cs1	i	i
CC(=O)OC(Cn1nc(C)cc1C)Cn1c2ccccc2c2ccccc21 (stereo not given)	i	i
Cc1ccc(S(=O)(=O)NCCOc2ccc(-c3ccc(F)cc3)nn2)cc1C	i	+
COc1ccc(OCCCn2c(CNC(=O)c3ccco3)nc3ccccc32)cc1	i	.
O=C(c1ccc(Cl)s1)N(CCN1CCOCC1)c1nc2ccccc2s1	i	i
O=C(NCC(O)(c1ccccc1)C(F)(F)F)C1c2ccccc2Oc2ccccc21 (stereo not given)	i	+
COc1ccc(N2CCCn3c2nc2c3c(=O)n(Cc3ccc(Br)cc3)c(=O)n2C)cc1	.	i
CC(NC(=O)c1ccc(S(=O)(=O)N2CCOCC2)o1)c1ccccc1 (stereo not given)	i	i
CCN(CC)C(=O)Cn1cc(C(=O)C(=O)N2CCN(Cc3ccccc3)CC2)c2ccccc21	.	i
SMILES	GIRK2 act	AMPAR-TARP mod
COc1cc(/C=C2\SC(=S)N(c3ccc(C(=O)O)c(O)c3)C2=O)ccc1O	.	+
COC(=O)C12CC3CC(CC(NC(=O)CCn4ccc(=O)[nH]c4=O)(C3)C1)C2	.	i
CC(=O)N1CCc2c(sc(NC(=O)c3cc(C)no3)c2C(N)=O)C1	i	+
CC(=O)CC1(O)C(=O)N(CCCOc2ccccc2C)c2ccccc21 (stereo not given)	i	i
COC(=O)Cn1c(=O)c2c(nc(-n3nc(C)cc3C)n2Cc2ccc(C)cc2)n(C)c1=O	i	i
COc1ccc(OC)c(NC(=O)C(=O)NCC2CCN(Cc3ccccc3)CC2)c1	i	i
CCOc1ccc(N2C(=O)N(c3ccc([N+](=O)[O-])cc3)C3CS(=O)(=O)CC32)cc1 (stereo not given)	i	i
COc1ccc(S(=O)(=O)CCC(=O)Nc2nc3ccc(Br)cc3s2)cc1	i	+
O=C(Nc1nc(-c2cccnc2)cs1)C1CCN(S(=O)(=O)c2ccc(Cl)s2)CC1	.	+
Brc1ccc(Cn2c(CN3CCCC3)nc3ccccc32)cc1	.	i
CCOc1cc(C(=O)N2CCOC(c3ccccc3)C2)cc(OCC)c1OCC (stereo not given)	i	.
O=C(NCc1ccccc1)N1CCN(c2ccc3nnc(-c4ccco4)n3n2)CC1	i	+
O=C(NCC1CCN(C(=O)Nc2ccc(F)cc2)CC1)c1ccco1	i	i
C=CCOc1cccc(C2C(=C(O)c3ccc(F)cc3)C(=O)C(=O)N2CCCN(C)C)c1 (stereo not given)	i	.
